CTSL1 counter: Fasciola hepatica cathepsin L1 inhibitors, primary screen, counter-screen for PFM18AAP inhibitor project, biochemical, QFRET, fluorogenic peptide substrate. recombinant F. hepatica cathepsin L1, Z-Leu-Arg-MCA fluorescence. inhibition, % at 5.96 µM. actives 0.49% (n = 300,000). AID 1906, 2009;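 active = inhibition above the mean of all tested compounds plus 3 SD, set per screening campaign, cut at about 17% in these data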;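 note: 0% = plate median of test compound wells and 100% = 1 µM Z-Phe-Ala-diazomethylketone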
m5-HT2A agonist: mouse Htr2a agonists via beta-arrestin recruitment, primary screen, cell-based, luminescence. CHO-K1 mHTR2A beta-arrestin complementation; percent of 30 µM serotonin response. activation, % at 7.6 µM. actives 0.66% (n = 360,000). AID 624169, 2012;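 active = activation above a run cutoff, the mean activation of all tested compounds plus 3 SD, cut at about 14% in these data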;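 note: 0% = plate median of compound wells and 100% = 30 µM serotonin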
LANA-H2A inh: blockers of LANA interaction with H2A/H2B – biochemical, FP readout, HTS, primary screen | actives 0.6% (n = 320,000) | cell-free LANA-H2A/H2B peptide, fluorescence polarization | AID 2629, 2010 | inhibition, % (test concentration not listed) | Protein LANA1 (Human herpesvirus 8 type P (isolate GK18)), Q9QR71; in the data active = inhibition mostly above about 10%, no sharp cut-off; inactive = mostly below about 6.7%
HDAC3 inh: HDAC3 deacetylase inhibitors, primary screen, biochemical, fluorescence, cell-free homogeneous | recombinant HDAC3, fluorogenic peptide/trypsin coupled | Histone deacetylase 3 (Homo sapiens), O15379 | inhibition, % at 8.3 µM | actives 0.15% (n = 320,000); in the data active = inhibition above about 26%, passing the limit was not always enough
Target sequence (O15379 whole entry, looked up): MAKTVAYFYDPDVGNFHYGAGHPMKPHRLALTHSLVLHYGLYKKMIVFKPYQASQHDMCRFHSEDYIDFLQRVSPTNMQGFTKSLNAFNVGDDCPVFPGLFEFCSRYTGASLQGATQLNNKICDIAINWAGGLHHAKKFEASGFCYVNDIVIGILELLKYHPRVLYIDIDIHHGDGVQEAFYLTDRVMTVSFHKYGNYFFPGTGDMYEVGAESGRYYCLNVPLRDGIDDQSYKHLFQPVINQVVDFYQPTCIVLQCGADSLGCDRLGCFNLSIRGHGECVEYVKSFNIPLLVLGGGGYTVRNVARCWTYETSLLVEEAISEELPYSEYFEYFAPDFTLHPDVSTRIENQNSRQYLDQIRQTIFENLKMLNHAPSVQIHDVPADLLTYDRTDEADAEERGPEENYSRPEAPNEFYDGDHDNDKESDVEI
MOR ag counter: OPRM1 agonists via beta-arrestin recruitment, confirmation, counter-screen for mouse HTR2A agonist project, cell-based, luminescence, single concentration; shares compounds with m5-HT2A agonist; U2OS OPRM1 beta-arrestin PathHunter; DMSO 0%, DAMGO 9.3 µM 100%; activation, % at 9.3 µM; actives 5.3% (n = 2,300); AID 624380, 2012;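 active = mean activation above the mean of DMSO-only wells plus 3 SD, cut at about 0.5% in these data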
HTR2A ag conf: mouse HTR2A agonists, beta-arrestin recruitment, confirmation, cell-based, luminescence, CHO-K1 PathHunter, triplicate; activation, % at 7.6 µM; DMSO 0%, 30 µM serotonin 100%; shares compounds with m5-HT2A agonist; actives 19% (n = 2,300);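 active = mean activation across triplicates above the hit threshold derived in the original primary screen, cut at about 15% in these data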
The depositor's hits bear a star. Most compounds without a hit are left out; they make up all but 1.7% or so of the library.

Screening Cn1c(NCCc2ccccc2)cc(=O)n(C)c1=O returned CTSL1 counter -0.5, m5-HT2A agonist -2.5, LANA-H2A inh -1.3 and HDAC3 inh -3.0.
COCCNC(=O)COC(=O)/C=C/c1c(C)nn(Cc2ccc(Cl)cc2Cl)c1Cl was read as CTSL1 counter -2.5, m5-HT2A agonist 34.7*, LANA-H2A inh -2.5, HDAC3 inh 1.5, MOR ag counter -0.5 and HTR2A ag conf -4.7.
`CC(=O)Oc1ccc(N(C(C)=O)S(=O)(=O)c2cccs2)cc1` gave CTSL1 counter -13.3, m5-HT2A agonist 1.4, LANA-H2A inh -6.2 and HDAC3 inh 3.9.
For CCCCc1nnc(NC(=O)CSc2nc(=O)cc(N)n2-c2ccccc2)s1 the results were CTSL1 counter -0.1, m5-HT2A agonist 16.3*, LANA-H2A inh 3.8, HDAC3 inh 2.2, MOR ag counter -0.6 and HTR2A ag conf -2.3.
`Cc1noc(C)c1S(=O)(=O)Nc1ccc2c(c1)C(=O)N([C@H](C)CO)C[C@H](C)[C@@H](CN(C)C(=O)NC1CCCCC1)O2` gave m5-HT2A agonist 14.9*, LANA-H2A inh -1.2, HDAC3 inh 2.1, MOR ag counter -0.6 and HTR2A ag conf -1.3.
For O=C(O)C(O)C(O)C(O)C(O)C(=O)O (configuration not stated) (tested in a mixture with another compound) the results were CTSL1 counter 2.7, m5-HT2A agonist 20.1*, LANA-H2A inh -1.1, HDAC3 inh -7.4, MOR ag counter -0.6 and HTR2A ag conf 3.6.
For NS(=O)(=O)c1ccc(CCNC(=O)CCc2nc3sc4c(c3c(=O)[nH]2)CCCC4)cc1 the results were CTSL1 counter 8.2, m5-HT2A agonist -3.5, LANA-H2A inh -0.9 and HDAC3 inh 0.7.
Screening C=CCN1CCc2cc(O)c(O)cc2C(c2ccccc2)C1 (configuration not stated) returned CTSL1 counter 8.8, m5-HT2A agonist 29.5*, LANA-H2A inh 4.9, HDAC3 inh -2.6, MOR ag counter -0.5 and HTR2A ag conf 85.5*.
NC[C@@H]1O[C@H](C23CC4CC(CC(C4)C2)C3)Cc2c1ccc(O)c2O was read as CTSL1 counter -2.7, m5-HT2A agonist 25.5*, LANA-H2A inh 1.6, HDAC3 inh -6.4, MOR ag counter -0.2 and HTR2A ag conf 100.3*.
Screening COc1ccc(NC2CCCN(C(=O)Cn3ccc(C)n3)C2)cc1OC (configuration not stated) returned CTSL1 counter 0.7, m5-HT2A agonist 15.4*, LANA-H2A inh 7.7, MOR ag counter -0.3 and HTR2A ag conf 0.1.
`Cc1cc(C)c2nc(N3C(=O)C(O)=C(C(=O)c4ccco4)C3c3cccc(O)c3)sc2c1` (configuration not stated) gave m5-HT2A agonist -4.8 and HDAC3 inh -1.7.
Screening CN1CCN(C(=O)OCCOCCOC(=O)N2CCN(C)CC2)CC1 returned m5-HT2A agonist 0.9.
`COCCCNC(=O)CNC(=O)c1nn(-c2ccc(OC)c(Cl)c2)c(=O)c2ccccc12` gave CTSL1 counter 1.9, m5-HT2A agonist -9.8, LANA-H2A inh 5.2 and HDAC3 inh 4.3.
Screening O=C(CSc1nc2ccc(Nc3nc(N4CCOCC4)nc(N4CCOCC4)n3)cc2s1)Nc1ccccc1F returned m5-HT2A agonist 15.5*, LANA-H2A inh 5.5, HDAC3 inh 3.3, MOR ag counter -0.3 and HTR2A ag conf -2.1.
Screening COc1ccc(NC(=O)CN(C)C(=O)/C=C/c2cn(-c3ccccc3)nc2-c2ccc(F)cc2)cc1 returned CTSL1 counter 1.3, m5-HT2A agonist 2.5, LANA-H2A inh 3.7 and HDAC3 inh 15.0.
`CC(C)CC(=O)N1CCN(Cc2ccc3c(c2)OCO3)CC1` gave CTSL1 counter -0.3, m5-HT2A agonist 18.5*, LANA-H2A inh 0.2, HDAC3 inh -8.2, MOR ag counter 0.6* and HTR2A ag conf 36.4*.
Screening O=C(O)c1cc(S(=O)(=O)N2CCCCC2)ccc1N1CCOCC1 returned m5-HT2A agonist 4.9, LANA-H2A inh 0.8 and HDAC3 inh -0.3.
For COc1ccc(Nc2nc(N3CCN(C)CC3)nc3ccccc23)c(OC)c1 the results were CTSL1 counter 6.4, m5-HT2A agonist 16.1*, LANA-H2A inh -2.0, HDAC3 inh 3.3, MOR ag counter -0.4 and HTR2A ag conf 18.8*.
CCCCCCN1C(=O)CC(NC(=O)OCC2c3ccccc3-c3ccccc32)C/C=C\C1C(C)C (configuration not stated) was read as m5-HT2A agonist 16.0*, MOR ag counter -0.7 and HTR2A ag conf -5.5.
CC(C)N1CC(C(=O)Nc2cc(Cl)cc(Cl)c2)CC1=O (configuration not stated) was read as CTSL1 counter 2.5, m5-HT2A agonist -3.0, LANA-H2A inh 4.8 and HDAC3 inh 1.4.
For C[C@@]12C(=O)N(CCc3c[nH]c4ccccc34)CC(=O)N1[C@H]1c3ccccc3OC[C@@H]1[C@@H]2c1ccccc1 the results were m5-HT2A agonist -1.3, LANA-H2A inh -2.2 and HDAC3 inh -17.4.
`C=CCN1CCc2c(cc(O)c(O)c2Cl)C(c2ccccc2)C1` (configuration not stated) gave CTSL1 counter 4.1, m5-HT2A agonist 60.3*, LANA-H2A inh 2.5, HDAC3 inh -4.0, MOR ag counter 0.3 and HTR2A ag conf 147.6*.
COc1ccc2c(c1)CCC1C2CCC2(C)C(O)C(=O)CC12 (configuration not stated) was read as m5-HT2A agonist -2.8.
For CNC(=O)c1ccc(-c2cc(C(F)(F)F)nn2C)s1 the results were CTSL1 counter 8.1, m5-HT2A agonist 2.3, LANA-H2A inh 0.0 and HDAC3 inh -10.4.
`O=C(NCc1ccccn1)C1CC(=O)N(C2CCCC2)C1` (configuration not stated) gave CTSL1 counter -1.5, m5-HT2A agonist 19.8*, MOR ag counter -0.7 and HTR2A ag conf -4.2.
For CCc1cc(=O)oc2cc(OC(C)C(=O)NCc3ccccn3)ccc12 (configuration not stated) the results were CTSL1 counter -0.8, m5-HT2A agonist -3.6, LANA-H2A inh -5.1 and HDAC3 inh -6.8.
Screening CCN1C(=NCc2ccco2)N[C@@H](c2cccc(F)c2)C(C(=O)OC)=C1C returned CTSL1 counter 5.7, m5-HT2A agonist 11.2, LANA-H2A inh -1.5 and HDAC3 inh 13.9.
